Tests used:
Experiment in all cases: PBM binding z-score (relative to random genomic background probes); higher = stronger binding; sequences stand for … in GC…GCGATTGACAGCGTAGAATGAAGG
[1] = system: FXR:RXRa (NR concentration 270 nM, RXRa partner concentration 90 nM)
Summary of the method: (§1)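 Antibodies against each partner of ligand-free nuclear receptor dimers (one per run) detected binding on custom Agilent 4×180K protein-binding microarrays after 1 h incubation. The double-stranded probes had 34-nt variable regions carrying direct-repeat seeds, single-nucleotide variants, half-site ablations and random human genomic background sequences. Binding z-scores, from regression-normalized fluorescence, use the random background probes as reference.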

[2] = system: LXRa:RXRa (NR concentration 270 nM, RXRa partner concentration 90 nM)
Summary of the method: as §1

[3] = system: LXRa homodimer (NR concentration 270 nM)
Summary of the method: as §1

[4] = system: LXRb:RXRa (NR concentration 270 nM, RXRa partner concentration 90 nM)
Summary of the method: as §1

[5] = system: LXRb homodimer (NR concentration 270 nM)
Summary of the method: as §1

[6] = system: PPARa:RXRa (NR concentration 270 nM, RXRa partner concentration 90 nM)
Summary of the method: as §1

[7] = system: PPARg:RXRa (NR concentration 180 nM, RXRa partner concentration 90 nM)
Summary of the method: as §1

[8] = system: PPARg:RXRa 270nM:90nM, anti-RXR (NR concentration 270 nM, RXRa partner concentration 90 nM)
Summary of the method: as §1

[9] = system: PPARg:RXRa 30nM:10nM, anti-RXR (NR concentration 30 nM, RXRa partner concentration 10 nM)
Summary of the method: as §1

[10] = system: PPARg:RXRa 90nM:30nM, anti-RXR (NR concentration 90 nM, RXRa partner concentration 30 nM)
Summary of the method: as §1

[11] = system: PPARg:RXRa DBDmut IVT, anti-RXR (DBD mutation: RXRa K156A/R161A, NR concentration 270 nM, RXRa partner concentration 90 nM)
Summary of the method: as §1

[12] = system: PPARg:RXRa IVT, anti-PPARg (NR concentration 270 nM, RXRa partner concentration 90 nM)
Summary of the method: as §1

[13] = system: PPARg DBDmut:RXRa IVT, anti-PPARg (DBD mutation: PPARg1 K132A/R137A, NR concentration 270 nM, RXRa partner concentration 90 nM)
Summary of the method: as §1

[14] = system: PPARg DBDmut IVT, anti-PPARg (DBD mutation: PPARg1 K132A/R137A, NR concentration 270 nM)
Summary of the method: as §1

[15] = system: PPARg homodimer (NR concentration 180 nM)
Summary of the method: as §1

[16] = system: PXR:RXRa (NR concentration 270 nM, RXRa partner concentration 90 nM)
Summary of the method: as §1

[17] = system: PXR homodimer (NR concentration 270 nM)
Summary of the method: as §1

[18] = system: RARa:RXR (NR concentration 270 nM, RXRa partner concentration 90 nM)
Summary of the method: as §1

[19] = system: RARa homodimer (NR concentration 270 nM)
Summary of the method: as §1

[20] = system: RARb:RXRa (NR concentration 270 nM, RXRa partner concentration 90 nM)
Summary of the method: as §1

| Sequence | PBM binding z-score [1] | PBM binding z-score [2] | PBM binding z-score [3] | PBM binding z-score [4] | PBM binding z-score [5] | PBM binding z-score [6] | PBM binding z-score [7] | PBM binding z-score [8] | PBM binding z-score [9] | PBM binding z-score [10] | PBM binding z-score [11] | PBM binding z-score [12] | PBM binding z-score [13] | PBM binding z-score [14] | PBM binding z-score [15] | PBM binding z-score [16] | PBM binding z-score [17] | PBM binding z-score [18] | PBM binding z-score [19] | PBM binding z-score [20] |
| --- | --- | --- | --- | --- | --- | --- | --- | --- | --- | --- | --- | --- | --- | --- | --- | --- | --- | --- | --- | --- |
| CCGAGTAGGTTATGGGGCATTCTGGCAACGGTGA | 0.393 | 0.413 | -0.113 | 0.625 | -0.33 | 2.14 | 3.38 | 4.15 | 2.03 | 3.6 | 3.05 | 3.19 | -0.237 | -1.42 | 1.24 | 0.151 | 0.0972 | 0.523 | 0.262 | 0.978 |
| GCTAGCAGGCCATTTGGGTCACGCAATGACGGGC | 0.679 | 0.476 | -0.416 | 0.378 | -0.491 | 2.23 | 1.32 | 1.45 | 0.36 | 0.648 | 2.42 | 3.05 | -0.368 | -0.646 | 0.0821 | 1.13 | -0.117 | 1.88 | -0.356 | 1.91 |
| TATACAGGGTCCAAGGCCAGAGTACGAATGTCGA | 0.36 | 0.228 | 0.0779 | 0.18 | 1.02 | 0.314 | 0.93 | 0.625 | 0.686 | 0.795 | -0.0833 | 0.889 | 1 | 0.775 | 0.44 | 0.336 | 0.699 | 0.0317 | 0.427 | 1.2 |
| ACGGACAGGTGATGAAGGTAACTCAGGCTATCAT | 0.169 | -0.084 | -0.0768 | 0.109 | -0.152 | 0.276 | 0.712 | 0.0307 | 0.33 | 0.172 | 0.288 | 0.365 | 0.082 | 0.0676 | 0.411 | 0.11 | 0.211 | 0.174 | 0.939 | 0.745 |
| CTACCAAGGTGAACACGGTCGTTGATTACTATTC | 0.926 | 0.679 | 0.219 | 1.01 | -0.319 | 1.35 | 0.647 | 0.659 | -0.147 | 0.147 | 2.72 | 2.43 | 0.613 | -0.0431 | 0.251 | 0.292 | 0.00892 | 0.57 | 0.749 | 1.88 |
| ACTAGCGGGCCAAGTTTGGGTCACTCAAACAAAG | 0.106 | -0.183 | -0.598 | 0.723 | -0.855 | 1.5 | -0.111 | 0.168 | -0.66 | 0.126 | 0.418 | 0.997 | -0.878 | -0.789 | 0.424 | 0.722 | -0.623 | 1.51 | -1.37 | 1.64 |
| ATATGTAGGTTATCGGGTAATTCAGTTTGCGCAT | 0.917 | 1.31 | 1.01 | 1.33 | 0.955 | 3.5 | 5.49 | 5.19 | 2.91 | 4.5 | 7.14 | 7.39 | 1.87 | 2.29 | 2.19 | 1.23 | 1.15 | 1.11 | 1.97 | 1.02 |
| CGTCGAAGGTCAGCAGGTCAGTGAAAGCGACGTG | 5.54 | 3.8 | 0.42 | 3.06 | -0.433 | 4.76 | 4.28 | 4.81 | 1.5 | 2.88 | 2.98 | 3.25 | -0.047 | -1.4 | 4.2 | 3.44 | 0.233 | 4.8 | 1.59 | 5.24 |
| AGAATGAGGTTACCAAAGATCAGGGTAACGCTTG | 2.45 | 6.27 | -0.1 | 3.22 | -0.278 | 3.65 | 2.8 | 3.14 | 1.16 | 2.54 | 4.2 | 3.74 | 1.58 | 0.777 | 1.01 | 1.83 | -0.213 | 2.59 | -0.485 | 2.2 |
| AGACTGAGGTTATTAAGATCAGGGAATTGCGGTC | 1.39 | 1.31 | 0.0697 | 1.16 | -0.265 | 2.03 | 0.624 | 0.982 | 0.0377 | 0.409 | 0.46 | 0.765 | 0.238 | -0.249 | 0.438 | 1.08 | 0.427 | 1.52 | 0.126 | 1.4 |
| AATACAGGGTTATCGTAGGCCAGAGTACGCACAG | 1.75 | 5.85 | 0.204 | 2.68 | 0.3 | 2.55 | 1.75 | 1.35 | 0.668 | 0.954 | 0.539 | 1.12 | 0.626 | 0.739 | 0.97 | 1.59 | -0.0696 | 1.79 | 0.276 | 1.3 |
| CAAACTTGGTCAAAGGTCAAAGTCGAGCCAACCA | 6.18 | 6.18 | 4.48 | 5.67 | 2.36 | 6.84 | 11.5 | 10 | 10.4 | 11.2 | 3.33 | 6.48 | 1.57 | 0.873 | 4.08 | 6.01 | 1.58 | 7.69 | 1.5 | 5.11 |
| CTACCAAGGCGAACAAGGTCGTTGATTACTATTC | 0.285 | 0.164 | 0.0479 | 0.521 | -0.798 | 0.658 | 0.0767 | 0.292 | -0.118 | -0.247 | 0.161 | -0.119 | -0.0454 | 0.0113 | 0.33 | 1.25 | 0.453 | 1.16 | 0.111 | 0.395 |
| ATATGTAGGTTACATCCTGGTCATTCAGGCTATG | 0.666 | 2.03 | 0.602 | 1.28 | 0.798 | 3.16 | 5.21 | 4.44 | 2 | 3.57 | 7.08 | 7.21 | 2.2 | 2.23 | 0.657 | 0.747 | 0.205 | 1.05 | 0.992 | 1.11 |
| TGAATGAGGTTACAGATCAGGGAACGTGGCGTCG | 1.82 | 1.45 | -0.368 | 0.694 | 0.104 | 2.94 | 2.65 | 3.06 | 1.45 | 2.65 | 2.62 | 3.25 | 0.697 | 0.0776 | 0.777 | 0.892 | -0.64 | 1.67 | 0.0673 | 1.9 |
| ATCTCTAGGTAACCAAGTTCTGTGAATGCCGAAC | 0.602 | 0.255 | 0.186 | 0.427 | 0.457 | 0.701 | 0.399 | 0.795 | 0.343 | 0.427 | 3.07 | 2.82 | 0.454 | 0.664 | 0.688 | 0.262 | 0.109 | 0.329 | 0.574 | 0.423 |
| CATACTGGGCCATCAGGTCATTGATATCAACGTT | 1.86 | 1.46 | 1.4 | 1.75 | 0.36 | 2.86 | 2.91 | 3.57 | 1.42 | 2.43 | 4.24 | 4.71 | 0.816 | 1.18 | 1.3 | 1.99 | 0.876 | 2.16 | 0.345 | 2.25 |
| AGAACGAGGGCAATGAGTTGATCGCACGGGTGGC | 0.0662 | 0.0988 | -0.712 | -0.452 | -0.58 | 1.33 | 1.16 | 0.618 | -0.283 | 0.0795 | 2.79 | 2.63 | 0.67 | 0.015 | -0.315 | 1.75 | 5.1 | 0.134 | -0.671 | 2 |
